# Source: PubChem
# A selection: hits, their analogues and other compounds. The true share with any hit is near 4.2%.
# ClpP mod: qHTS Assay for Activators of ClpP | 1.9% of 340,000 active | ATP-dependent Clp protease proteolytic subunit (Bacillus subtilis (strain 168)), P80244 | AID 651965, 2013 | purified B. subtilis ClpP, FRET peptide cleavage, 20 min | Potency, µM (doses to about 57.5 µM), for inactives: top-dose activity change, negative = active; active = well fitted falling curve with a large enough effect; inconclusive = small, poorly fitted or top-dose-only effect; inactive = no such curve, though single readings can be large or run the other way; also: potency is read from the fitted curve at half-maximal effect; the source files actives as falling curves though it sought activators and does not explain the sign; nearly all actives have a fitted effect of over 65% in size
# Target sequence (P80244 whole entry, looked up): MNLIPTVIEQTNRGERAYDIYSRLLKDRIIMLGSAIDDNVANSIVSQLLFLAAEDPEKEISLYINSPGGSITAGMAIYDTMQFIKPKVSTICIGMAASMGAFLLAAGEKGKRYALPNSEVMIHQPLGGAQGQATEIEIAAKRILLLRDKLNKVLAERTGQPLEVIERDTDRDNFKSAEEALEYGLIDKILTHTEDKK
#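 Buffer: 100 mM Tris/HCl pH8, 100 mM KCl, 0.05% low protease BSA, 2.5% glycerol, 0.01% Tween-20. ClpP 10 microg/mL final; 20 min RT; delta FRET normalized to ADEP and DMSO controls.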
# Sfp inh: Sfp phosphopantetheinyl transferase inhibition; Q9F4F7; Biochemical Sfp PPTase activity, qHTS; Potency, µM, for the others: largest response in the series, negative = inhibition, most hits filed as inhibitors; 3.5% of 310,000 active; AID 1490;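 also: the enzyme is Sfp with the accession as filed and its product quenches rhodamine fluorescence; potency is read from the fitted curve at half-maximal effect; 0% = enzyme reaction without inhibitor and -100% = no enzyme wells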
#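 After 15 min at room temperature with compound, 15 nM Sfp received 5 uM rhodamine-CoA plus 12.5 uM BHQ-2-ybbR (50 mM Hepes pH 7.6, 10 mM MgCl2). Rate came from the fluorescence difference over 30 min, ex 525/em 598 nm.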
# TCR act: activates T cell receptor signaling. 330,000 tested, under 10 active. AID 504894. primary human leukocytes, anti-CD3, IL-2 HTRF, 48 h. Potency, µM (highest dose often 9.22 µM), inactives show at the highest dose activation of IL-2 secretion, hits mostly activators; also: % of control where 0% means no effect
#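 Activity was scored as IL-2 release from primary human leukocytes given only a TCR signal (a-CD3 beads) plus compound for 48 hr. Detection used a two-antibody HTRF format read at 665nm.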
# uPA generation: cell surface uPA generation inhibition. cell surface uPA generation assay, qHTS. Potency, µM (doses to about 38.3 µM), for inactives: at the top dose activity change, negative = inhibition, usual class: inhibitors. 0.31% of 330,000 active. AID 540303; active = well fitted inhibition curve with a large enough effect; inconclusive = small, poorly fitted or top-dose-only effect; inactive = no such curve, though single readings can be large or run the other way; tested in mouse RAW 264.7 cells; also: potency is read from the fitted curve at half-maximal effect; % is scaled to controls: 0 for no effect and ±100 for the full control effect; nearly all actives have a fitted effect of over 55% in size
# An asterisk follows results filed as active; ? = inconclusive; . = no result given; [ ] = dose if it differs, or a comment. Unless noted, calls follow the shape of the dose curve; as a rule, active = well fitted curve in the direction sought with a large enough effect; inconclusive = small, poorly fitted or top-dose-only effect, or another doubt; inactive = no such curve, though single readings can be large; an effect the other way counts as inactive or inconclusive.
SMILES,ClpP mod,Sfp inh,TCR act,uPA generation
COc1cccc(NC(=O)NNC(=O)CCc2ccc(O)c(O)c2)c1,2.5%,56.2µM*,12.4%,1.4%
CC1C(=O)N2CCCc3cc(S(=O)(=O)Nc4ccccc4C(N)=O)cc1c32 (stereo not given),31.6µM*,.,-2.5%,-8.7%
CC1CC=CC2C1C(=O)N(Cc1ccccc1)C2c1ccc(-c2cc3ccccc3s2)cc1F (stereo not given),.,9.4%,.,.
CCCN1CNc2c(c(=O)[nH]c(=S)n2CCc2cc(C)ccc2C)C1,-2.5%,.,.,.
O=C1/C(=C/c2c[nH]c3ccccc23)CCC/C1=C\c1c[nH]c2ccccc12,-1.1%,50.1µM*,-4.3%[46.1 µM],-5.2%
Oc1ccc(/C=N/Nc2cc(N3CCOCC3)nc(N3CCOCC3)n2)cc1O,-18.2%,79.4µM*,3.9%[46.1 µM],-1.5%
Cc1cc(C)c(S(=O)(=O)N2CCN(c3ccccc3)CC2)c(C)c1,1.2%,19.1%,-6.6%,-7.1%
CCOc1ccc2cc(C#N)c(SCC(=O)N3CCOCC3)nc2c1,25.1µM*,-11.2%,-0.9%,0.3%
CCC(C)NC(=O)CSc1nc(-c2cccs2)cc(C(F)(F)F)n1 (stereo not given),?,-1.3%,.,8.8%
O=C(CCCN1C(=O)CCC1=O)Nc1ccccc1F,3.0%,79.4µM*,9.9%,.
Cc1ccc(S(=O)(=O)COCCN2CCN(S(=O)(=O)c3ccc(C)cc3)CCC2=O)cc1,.,-19.8%,.,.
Cc1cccc([C@@H]2CN(C)CCc3c2cc(O)c(O)c3Cl)c1,.,79.4µM*,.,.
CC1(C)Cc2c(cnn2-c2ccc(F)cc2)C(NC(=O)CN2CCCC2=O)C1 (stereo not given),0.0%,14.7%,-5.2%,2.2%
FC(F)(F)c1ccccc1/C=N/Nc1ccccn1,-3.8%,79.4µM*,-0.2%,-13.2%
Cc1cccc(NC(=S)NCCc2ccccc2)n1,.,56.2µM*,6.2%,0.2%
Clc1ccccc1OCc1nc(-c2ccccn2)no1,-2.4%,-1.0%,-0.3%,3.5%
COC(=O)c1sccc1NC(=O)c1cc2c(s1)CCCC2,35.5µM*,?,-1.8%,0.9%
C/C(=N\Nc1ccc(C(=O)O)cc1)c1ccc(Br)cc1,-2.1%,-26.8%,3.4%,-8.1%
Cc1ccc(-c2cc(C(=O)NCCCN3CCCC3)c3ccccc3n2)cc1C,.,-17.0%,2.9%,-1.4%
CCOc1ccc(NS(=O)(=O)c2ccc3[nH]c4c(c3c2)CCCCC4)cc1,-9.4%,.,.,.
COC(=O)c1cc(-c2ccc(C)o2)nc2ccccc12,-1.3%,11.2µM*,0.1%[46.1 µM],-7.2%
CCOc1ccc(-c2nn(CC(=O)NC3CCCCC3)c3c2cnc2ccc(C)cc23)cc1,-21.6%,.,.,.
COc1ccc(C(=O)N2CCCC(CCC(=O)NCc3ccc(F)c(F)c3)C2)cc1F (stereo not given),.,13.3%,-5.3%,-0.4%
O=C(C[n+]1c(Cl)cc(Cl)c2ccccc21)c1ccccc1,-0.7%,.,.,.
CCc1c(C)sc(NC(=S)Nc2nc(C)cc(C)n2)c1C(=O)OC,.,-23.1%,-5.2%,-7.6%
SMILES,ClpP mod,Sfp inh,TCR act,uPA generation
COc1cc(C(=S)N2CCOCC2)ccc1OC(=O)c1cccc(C)c1,0.7%,79.4µM*,2.8%,3.2%
CCOC(=O)CSc1nc2c(sc3ccc([N+](=O)[O-])cc32)c(=O)n1Cc1ccco1,-1.0%,3.55µM*,-3.4%[46.1 µM],0.1%
CCC(C)N=C1Sc2nc3ccc(C)cc3cc2CN1CCOC (stereo not given),.,44.7µM*,-0.8%,-0.2%
COc1ccc(NC(=O)c2ccc3c(c2)NC(=O)CS3)cc1S(=O)(=O)Nc1ccc(Br)cc1,0.1%,17.8µM*,-0.5%,?
O=[N+]([O-])C1=CC=C2C(=NC3(CCCCC3)N2O)C1=NCCO,-1.7%,39.8µM*,-3.5%,-4.5%
COCCCNc1nc2c(c(=O)n(Cc3ccc(OC)cc3)c(=O)n2C)n1C,-0.6%,9.7%,-5.2%,2.0%
Cc1ccc(S(=O)(=O)NC(=O)C2(C)CCN2C(=O)Cc2cccs2)cc1 (stereo not given),-3.9%,.,.,.
O=S(=O)(NCc1ccccc1)c1ccc(-c2cnc(C3CC3)o2)cc1,4.0%,2.4%,-1.0%,5.62µM*
COc1ccc(CNC(=O)C2(c3cccs3)CCOCC2)cc1,1.8%,.,.,.
S=c1[nH]nc(-c2ccccn2)n1/N=C/c1ccco1,-0.6%,44.7µM*,-4.2%,0.2%
S=C(NCCc1ccccc1)Nc1cccc2cnccc12,.,50.1µM*,1.0%,-1.6%
CC(C)Nc1ncnc2c1cnn2-c1ccc(Cl)cc1,4.3%,-3.6%,2.6%,12.6µM*
Cc1ccc(SCc2cc(=O)c3c(=O)n(-c4ccccc4)[nH]c3[nH]2)cc1,.,70.8µM*,2.7%,4.3%
CCCCCCCCCCCCCCCCN,.,13.8%,.,.
Cc1sc(N)c(C#N)c1C,14.1µM*,-26.2%,4.6%[46.1 µM],-5.0%
CCn1c(=O)c2cc(C(=O)NCCCN3CCN(C)CC3)sc2c2ccccc21,3.8%,.,.,.
COCCOCC(O)CN1CCN(c2ccccc2)CC1 (stereo not given),0.3%,?,-1.5%,5.3%
COc1ccc(/C=C/c2cc(=O)c3cc(Cl)ccc3o2)cc1,-15.9%,50.1µM*,-0.6%[46.1 µM],-4.7%
CC(C)(C)c1nn2cnnc2n(/N=C/c2ccc(O)cc2)c1=O,7.08µM*,6.7%,1.7%[46.1 µM],0.3%
CCOC(=O)Cc1csc(-n2sc3ccccc3c2=O)n1,-2.7%,6.31µM*,-0.9%,8.5%
Cn1c(=O)c(C(=O)COC(=O)c2cc(C3CC3)nc3ccccc23)c(N)n(Cc2ccccc2)c1=O,-20.2%,19.8%,8.6%,8.5%
COc1cc(OC)c(OC)cc1/C=C/c1ccc2ccccc2n1,-18.3%,.,.,.
CCOCCCNC(=O)c1ccc(OC2CCN(C(C)=O)CC2)c(OC)c1,-1.9%,4.5%,.,-3.9%
Cc1ccc(S(=O)(=O)/C=C\C#N)cc1,.,44.7µM*,.,.
COc1ccc(OC)c(CNc2ncc(-c3ccc(Cl)cc3)n2C)c1,-6.4%,.,.,.
SMILES,ClpP mod,Sfp inh,TCR act,uPA generation
CCc1ccccc1NC(=O)[C@@H](c1ccccc1)N1Cc2ccccc2C1=O,1.8%,.,.,.
Oc1ccc(C2=CSC3=NCCN23)cc1O,-0.3%,89.1µM*,3.1%,-1.5%
Cc1ccc(NC(=O)Cn2c(O)c(N=NC(=O)c3ccncc3)c3ccccc32)cc1,.,3.5%,2.0%,-1.3%
CC(=O)Nc1c([N+](=O)[O-])cc2[nH]c(=O)[nH]c2c1[N+](=O)[O-],.,20µM*,1.5%,2.3%
CCCCNC(=O)Nc1nnc(-c2ccc(OCC)cc2)o1,25.1µM*,19.8%,-3.4%,0.4%
COc1ccc(CNC(=O)c2sc3nc[nH]c(=O)c3c2C)cc1,39.8µM*,.,.,.
